Drawing on the supplement of paper PMC6555819, this text covers PBM binding z-score for 40 sequences.

The test system of the assay is VDR:RXRa (NR concentration 270 nM, RXRa partner concentration 90 nM). In words: PBM binding z-score (relative to random genomic background probes); higher = stronger binding; sequences stand for … in GC…GCGATTGACAGCGTAGAATGAAGG
On the procedure: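 Protein-binding microarray (Agilent 4x180K custom design, double-stranded 60-nt probes: 5' GC cap, 34-nt variable region, 24-nt constant primer region; full probe sequence given). Purified or IVT nuclear receptor:RXRα heterodimers (3:1 NR:RXRα, mostly 270:90 nM) or homodimers were incubated for 1 h in PBS with 2% milk and no ligand, then detected with Alexa488 antibodies. Fluorescence from o1-orientation probes (~5 replicates averaged) was converted to z-scores against 500 random hg19 background probes. Variable regions are seed direct-repeat (DR0–DR5) sites, all their single-nucleotide variants and half-site ablations.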
The sequence CGAACTAGGTCAAGAACAGTGAATCTCCGCACGC gave a PBM binding z-score of 1.04.
The result for GCTTATAGGTAATACAAGGTGAAAGTCCGATTGT reads 0.401; that for ACTAGCAGGCGAAGGGTCACTCAAGATTAGTCCG, 2.23; that for ATACCCAGGTGATCGTGAGGTCGTTGATACTAAC, 2.51.
The result for AGTCAATGTTCATCTAGGTAACGTAAGATATGCT reads -0.275.
In the case of GCTTACGGGTCAAAGGTTGTAGCATGAATAGAAT it was 4.66; in that of TAGACTAGGTCATTGGGCCAGTATAGTACGCATC, 1.93.
Sequence CGTCCAAGGTCAGAGAGGACAGTGAATGCCGAGT displayed a PBM binding z-score of 5.85.
As to CCTGCTAGGTCAATCGTCAGCTAAAGCAGCTCGC, the PBM binding z-score stood at 0.744.
AGTCAAAGTTCATTTAGGTAACGTAAGATATGCT had a PBM binding z-score of 4.97.
On to GCGACTGGGGCAAAGCAGGTTACCATAAGGTTGG, for which the PBM binding z-score was 0.149.
In the case of GATACAGGGTCAGCTAGAGGCTAGAGTATGGAAA it was 2.67; in that of TGAATGAGGTTAAAGCTCAGGGAACGTGGCGTCG, 1.14.
In the case of TCTTGTAGATCAAGCAGGTTAGGAAAGCCTGAGT it was 0.203.
The result for ACTATTAGTTGACTTAGTGCAACCGATACGACGC reads 0.264; that for TCAGCTAGGTCAACGATGGTCAGCTAATCTGCTA, 1.53; that for TATCCTAGGTCATTGGGCCAGTATAGTACGCATC, 3.04.
In turn, CATACAGGGTCAGCTAGGCCAGAGTTGGGACGGC registered a PBM binding z-score of 3.74.
The result for ACCAGCAGGCCAAGTTTGGGTCACTCAAACAAAG reads 0.61; that for GCTACAGGGTCAGCTAGAGGCCAGAGTATGGAAA, 3.35.
As for CCTACTGGGCCCAAAAGGTCATTGATGCCGATAA, the PBM binding z-score stood at 4.63.
The result for ATATGTAGGTTATCGGGTCACTCAGTTTGCGCAT reads 5; that for AGAACGAGGGCAATGAGTTGAGAGCACGGGTGGC, 4.33.
In the case of CCGACTGGGGCCAAGGTTACCATACTCAGTACGA it was 0.63.
GCGACTGGGACAAAGCAGGTTACCATAAGGTTGG registered a PBM binding z-score of -0.0797.
TCTTGTAGATCAAATGTTAAGAAAGCCGAAGCCT gave a PBM binding z-score of 0.366.
In the case of GGAAAGAGGGCAAGTTGATAGCAGAGTTTGATGG it was 1.24.
In the case of ATCGAAAGGTCCAGGTGAGTATAGAGAAAGGGAA it was 0.18; in that of ATCTCTAGGTAGAGTTCAGTGAAAGATCGATAGA, 2.38; in that of TCTCGAAGGACACGAAAGGTCAGAGCTCGACATC, 3.06.
In the case of CCTGGCAGGCCAATCTGGGTCACTCAAGGCTTGA it was 0.406.
CCGACTGGGGGATAAGGTTACCATAAGCCAGCCC showed a PBM binding z-score of 0.902.
The result for CAGCCAAGGTCAGGGCCAGTATAGGAGGAACGTT reads 2.4.
The result for TCGGGTAGGTTACCAATGGGGCATTCAGCTTTCT reads 0.639; that for CCGAGTAGGTTATGGCGCATTCAGGCAACGGTGA, -0.266.
The sequence TCTCGGAGGACATGAAGGTCAGAGCTTTCCAGAG came in with a PBM binding z-score of 1.77.
The result for TGAATGAGGTTATATGATCAGGGAACGTTGCAAA reads 1.33.
In the case of ATCTCTAGGTAAGACTCAGCTCAGTGAAGAACGC, the PBM binding z-score is -0.134.
In the case of GCATATAAGTAATACAAGGTGAAAGTCCGATTGT it was 0.0691; in that of CCTACTGGGCCAAAGGTCATGGATTCCAATGCTC, 4.85.
